According to PubChem BioAssay (Tox21):
Results filed as inconclusive are left out. A number with no mark means an inactive call. Calls of active or inactive are those of the source. The call rests on the fitted dose curve; in most records, active means well fitted cell-killing curve with a large enough effect in the repeat runs; inconclusive means weak or mixed curves, or effect the other way; inactive means flat fitted curve, though single readings scatter.
On the % scale 0 is the no-effect control and ±100 the full control effect.

Test: qHTS RealTime-Glo MT Cell Viability Assay in HEK293 cells - 0 hour (AID 1224880); further: top concentration of the series differs between compounds; nearly all actives have a fitted effect of over 45% in size
Settings: RealTime-Glo luminescence; series mostly up to 76.8 µM
How it was run: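 Luminescence, which tracks viable cell number through reduction of the prosubstrate to a NanoLuc substrate, was read over continuous 37 C culture. Cells (600/well) were premixed with reagent and rested 5 h before 23 nL of compound in DMSO was pinned.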
With `OCCN(CCO)CCN(CCO)CCO` the outcome was “inactive”.
In the case of `CCOC(=O)NCCC[Si](OCC)(OCC)OCC`, the outcome is reported as “inactive”.
In the case of `O=C(CCCl)NCc1ccccc1`, the outcome is reported as “inactive”.
With `C=CC1CO1` (stereo unspecified) the outcome was “inactive”.
For `C[C@]12C(=O)OC(=O)[C@H]1[C@H]1C=C[C@@H]2C1`, the outcome was “inactive”.
For `NNS(=O)(=O)c1ccc(Oc2ccc(S(=O)(=O)NN)cc2)cc1`, the outcome was “inactive”.
With `CN1CCN(C2=Nc3cc(F)ccc3Cc3ccccc32)CC1` the outcome was “inactive”.
With `Cc1cn([C@@H]2O[C@H](CO)[C@@H](O)[C@@H]2F)c(=O)[nH]c1=O` the outcome was “inactive”.
With `CCCc1c2oc(C(=O)O)cc(=O)c2cc2c(=O)cc(C(=O)O)n(CC)c12` the outcome was “inactive”.
With `Cc1ncc(CO)c(CN)c1O` the outcome was “inactive”.
In the case of `NC1=NCC2c3ccccc3Cc3ccccc3N12` (stereo unspecified), the outcome is reported as “inactive”.
In the case of `FC(F)(F)C(Cl)(Cl)Cl`, the outcome is reported as “inactive”.
For `CCC/C=C/CO`, the outcome was “inactive”.
For `C[C@@H]1CN(c2c(F)c(F)c3c(=O)c(C(=O)O)cn(C4CC4)c3c2F)C[C@H](C)N1`, the activity change, negative = cytotoxicity was 0.0765% [at 15.8 µM].
With `CCOC(=O)c1cc(=O)c2c(OCC(COc3cccc4oc(C(=O)OCC)cc(=O)c34)OC(=O)[C@@H](N)CCCCN)cccc2o1` the outcome was “inactive”.
With `CCc1cc2cc(OC)c(OC)cc2c(Cc2ccccc2)n1` the outcome was “inactive”.
Work on `COC(=O)c1ccc2cc(C(=O)OC)ccc2c1` yielded an activity change, negative = cytotoxicity of 3.21% [at 15.8 µM].
With `Cc1ccccc1C(=O)Nc1ccc(C(=O)N2CCCC(O)c3cc(Cl)ccc32)c(C)c1` (stereo unspecified) the outcome was “inactive”.
In the case of `CCOC(=O)C(Br)c1ccccc1` (stereo unspecified), the outcome is reported as “inactive”.
With `C1CCOC1` the outcome was “inactive”.
With `CCCCCCCCCCCCCCCCOP(=O)([O-])OCC[N+](C)(C)C` the outcome was “inactive”.
